Measurements published in PubChem BioAssay (NCATS).
Inconclusive results are not listed. Entries that show only a call come without a potency. Values without a mark were called inactive. Calls of active or inactive are those of the source. Calls follow the shape of the full dose curve.

assay: Cytotoxicity counterscreen for inhibitors of SARS-CoV-2 cell entry (AID 1645845); conditions: cell viability (SARS-CoV-2 entry assay cells); series mostly up to 57.1 µM; activity change, negative = cytotoxicity: at the top concentration; also: nearly all actives have a fitted effect of over 50% in size
Summary of the method: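 48 h compound treatment (after 1 h preincubation), HEK293-ACE2 cells, 37 C/5% CO2; ATP luminescence endpoint; normalized to cell wells and media blanks.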

Question: Which “activity change, negative = cytotoxicity” value does the source give for `CCCN1CCCC[C@H]1C(=O)Nc1c(C)cccc1C` here?
Answer: -4.12%

Question: With `O=C(O)CCCCC1CCSS1` (stereo not drawn) as the compound, how does the “outcome” value read?
Answer: inactive

Question: With `C/C(=C(\CCO)SS/C(CCO)=C(\C)N(C=O)Cc1cnc(C)nc1N)N(C=O)Cc1cnc(C)nc1N` as the compound, how does the “outcome” value read?
Answer: inactive

Question: Which “outcome” value does the source give for `CC(=O)Nc1ccc(S(=O)(=O)Nc2cc(C)on2)cc1` here?
Answer: inactive

Question: For `Cc1cc(C)c(NC(=O)CN(CC(=O)O)CC(=O)O)c(C)c1Br`, which “activity change, negative = cytotoxicity” value is on record?
Answer: 4.49%

Question: Which “activity change, negative = cytotoxicity” value does the source give for `C[C@@H]1O[C@@H]1P(=O)(O)O` here?
Answer: -1.63% [at 27.1 µM]

Question: With `CC(C)CN(C[C@@H](O)[C@H](Cc1ccccc1)NC(=O)O[C@H]1CO[C@H]2OCC[C@H]21)S(=O)(=O)c1ccc(N)cc1` as the compound, how does the “outcome” value read?
Answer: inactive

Question: With `CN(C)C(=O)Oc1ccc[n+](C)c1` as the compound, how does the “activity change, negative = cytotoxicity” value read?
Answer: 0.717%

Question: Which “outcome” value does the source give for `CCn1ccc(NS(=O)(=O)c2ccc(N)cc2)nc1=O` here?
Answer: inactive

Question: Which Potency does the source give for `CCn1cc(C(=O)O)c(=O)c2cc(F)c(N3CCNC(C)C3)c(F)c21` (stereo not drawn) here?
Answer: inactive

Question: For `O=C(CO)[C@@H](O)[C@H](O)[C@@H](O)CO`, which “outcome” value is on record?
Answer: inactive

Question: Which “activity change, negative = cytotoxicity” value does the source give for `O=C(C1CCCCC1)N1CC(=O)N2CCCc3ccccc3C2C1` (stereo not drawn) here?
Answer: 3.22%

Question: For `Oc1cccc(O)c1`, which “activity change, negative = cytotoxicity” value is on record?
Answer: -2.12%

Question: Which outcome does the source give for `NC[C@H]1O[C@H](O[C@H]2[C@H](O[C@@H]3O[C@H](CO)[C@@H](O)[C@H]3O)C(O)[C@H](N)C[C@@H]2N)[C@H](N)[C@@H](O)[C@@H]1O` (stereo partly drawn) here?
Answer: inactive [at 11.3 µM]

Question: Which “outcome” value does the source give for `CCCC(=O)OCOC(=O)C1=C(C)NC(C)=C(C(=O)OC)C1c1cccc(Cl)c1Cl` (stereo not drawn) here?
Answer: inactive

Question: With `NC(N)=NS(=O)(=O)c1ccc(N)cc1` as the compound, how does the “outcome” value read?
Answer: inactive

Question: Which Potency does the source give for `CCOC(=O)[C@H](CCc1ccccc1)N[C@@H](C)C(=O)N1CCC[C@H]1C(=O)O` here?
Answer: inactive

Question: With `CCCCN(CCCC)CCCOC(=O)c1ccc(N)cc1` as the compound, how does the “activity change, negative = cytotoxicity” value read?
Answer: -6.71%
